Measurements as given in PubChem BioAssay (NCATS).
Inconclusive results are not listed. Activity calls are given as the source filed them. The call rests on the fitted dose curve; in most records, active means well fitted curve in the direction sought with a large enough effect; inconclusive means small, poorly fitted or top-dose-only effect, or another doubt; inactive means no such curve, though single readings can be large; an effect the other way counts as inactive or inconclusive.

Experiments:
C33A = assay: Primary qHTS to identify gynecologic anti-cancer compounds using libraries of approved drugs and bioactive compounds (AID 1345084); details: Gynecologic cancer cell panel viability, ATPlite luminescence, 48 h; series mostly up to 57.5 µM; further: nearly all actives have a fitted effect of over 55% in size
Method in brief: (§1)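 Five-concentration response, 48 h; readout is ATP-driven luciferase luminescence.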

CAOV3 = assay: as above; details: Gynecologic cancer cell panel viability, ATPlite luminescence, 48 h; series mostly up to 57.5 µM
Method in brief: as §1

CASKI = assay: as above; details: Gynecologic cancer cell panel viability, ATPlite luminescence, 48 h; series mostly up to 57.5 µM
Method in brief: as §1

Es-2 = assay: as above; details: Gynecologic cancer cell panel viability, ATPlite luminescence, 48 h; series mostly up to 57.5 µM
Method in brief: as §1

HeLa = assay: as above; details: Gynecologic cancer cell panel viability, ATPlite luminescence, 48 h; series mostly up to 57.5 µM
Method in brief: as §1

Hek293T = assay: as above; details: Gynecologic cancer cell panel viability, ATPlite luminescence, 48 h, control line for the selectivity index; series mostly up to 57.5 µM
Method in brief: as §1

JEG-3 = assay: as above; details: Gynecologic cancer cell panel viability, ATPlite luminescence, 48 h; series mostly up to 57.5 µM
Method in brief: as §1

PA-1 = assay: as above; details: Gynecologic cancer cell panel viability, ATPlite luminescence, 48 h; series mostly up to 57.5 µM
Method in brief: as §1

Tov-21-G = assay: as above; details: Gynecologic cancer cell panel viability, ATPlite luminescence, 48 h; series mostly up to 57.5 µM
Method in brief: as §1

Tov112D = assay: as above; details: Gynecologic cancer cell panel viability, ATPlite luminescence, 48 h; series mostly up to 57.5 µM
Method in brief: as §1

OV90 = assay: as above; details: Gynecologic cancer cell panel viability, ATPlite luminescence, 48 h; series mostly up to 57.5 µM
Method in brief: as §1

SKOV3 = assay: as above; details: Gynecologic cancer cell panel viability, ATPlite luminescence, 48 h; series mostly up to 57.5 µM
Method in brief: as §1

[1] = qHTS assay to identify inhibitors of the type 1 interferon - major histocompatibility complex class I in skeletal muscle: Counter screen cell viability and HiBit confirmation (AID 1347412); details: iHSKM muscle cells + IFN-b, HiBiT or CellTiter-Glo, 24 h; for activity change, negative = inhibition: Viability, at 45.9 µM (top of the series); on all read-outs here: nearly all actives have a fitted effect of over 60% in size
Method in brief: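 After 24 h with human IFN-beta (4 ng/ml) and compound titrations (top 46 uM final, 1:3, 12 points), HLA-B HiBit myoblasts were lysed for either Nano-Glo HiBiT luminescence or CellTiter Glo viability on paired plates.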
On the % scale 0 is the no-effect control and ±100 the full control effect; potency means the concentration at half of the fitted maximal effect.

O=C(c1cc2c(cc1F)OC(c1ccc(F)cc1)(c1ccc(Cl)cc1Cl)O2)N1CCOCC1 (stereo unspecified)
inactive: Potency (C33A) | Potency (CAOV3) | Potency (CASKI) | Potency (Es-2) | Potency (HeLa) | Potency (Hek293T) | Potency (JEG-3) | Potency (PA-1) | Potency (Tov-21-G) | Potency (Tov112D)

Nc1nc(Nc2ccc(S(N)(=O)=O)cc2)n(C(=S)Nc2c(F)cccc2F)n1
active: Potency (HeLa) 15.8 µM
inactive: Potency (C33A) | Potency (CAOV3) | Potency (CASKI) | Potency (Es-2) | Potency (JEG-3) | Potency (OV90) | Potency (PA-1) | Potency (SKOV3)

COc1c(/C=C/C(C)(C)O)ccc2c1C(=O)OCc1cc(C)cc(O)c1O2
inactive: Potency (C33A) | Potency (CAOV3) | Potency (CASKI) | Potency (Es-2) | Potency (HeLa) | Potency (JEG-3) | Potency (OV90) | Potency (PA-1) | Potency (Tov-21-G) | Potency (Tov112D)

Cc1cc(C(N)=O)ccc1-n1c(CCC(=O)O)ccc1-c1ccc(-n2ccnc2)cc1
inactive: Potency (C33A) | Potency (CAOV3) | Potency (CASKI) | Potency (Es-2) | Potency (HeLa) | Potency (Hek293T) | Potency (OV90) | Potency (PA-1) | Potency (Tov-21-G) | Potency (Tov112D)

C=C(CCC1=C(C)[C@H]2[C@H](CC3[C@@H]4CC=C5C[C@@H](O)C[C@@H](O)[C@]5(C)C4[C@H](O)C[C@@]32C)O1)CO[C@@H]1O[C@H](CO)[C@@H](O)[C@H](O)[C@H]1O (stereo partly specified)
active: Potency (C33A) 1.26 µM | Potency (CAOV3) 3.55 µM | Potency (CASKI) 3.16 µM | Potency (Es-2) 3.16 µM | Potency (HeLa) 3.16 µM | Potency (Hek293T) 3.16 µM | Potency (PA-1) 3.16 µM | Potency (SKOV3) 2.82 µM | Potency (Tov-21-G) 2.51 µM | Potency (Tov112D) 1.12 µM

CCCCc1nc2cc(/C=C/C(=O)NO)ccc2n1CCN(CC)CC
inactive: activity change, negative = inhibition [1] 3.05%
active: Potency (C33A) 5.01 µM | Potency (CAOV3) 8.91 µM | Potency (CASKI) 5.62 µM | Potency (Es-2) 3.16 µM | Potency (HeLa) 2.51 µM | Potency (Hek293T) 3.16 µM | Potency (JEG-3) 3.16 µM | Potency (PA-1) 0.631 µM | Potency (SKOV3) 3.98 µM | Potency (Tov-21-G) 7.94 µM | Potency (Tov112D) 3.16 µM | Potency ([1]; HiBiT) 1.11 µM

CN1CCN(C(=O)c2ccc3cc(CCNc4ncnc5ccc(C#N)cc45)ccc3c2)CC1
inactive: Potency (C33A) | Potency (CAOV3) | Potency (CASKI) | Potency (Es-2) | Potency (HeLa) | Potency (Hek293T) | Potency (Tov-21-G) | Potency (Tov112D) | activity change, negative = inhibition [1] 5.79%
